Tau filament bind: qHTS Assay for Tau Filament Binding; Microtubule-associated protein tau (Homo sapiens), P10636; recombinant tau filaments, thioflavin S fluorescence, 15 h; filaments grown with octadecylsulfate alongside compound; Potency, µM (series often up to 57.1 µM); AID 596, 2007; 2% of 71,000 active;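 also: actives lower thioflavin S fluorescence by blocking filaments or displacing dye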
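His-tagged recombinant human tau (exons 2, 3 and 10 included), 1 uM, was induced to fibrillize by 30 uM sodium octadecylsulfate with compound present. After 15 h at 37 C, thioflavine S fluorescence (ex 450, em 510 nm) was read.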
DNA Pol III inh: qHTS Assay for Inhibitors of DNA Polymerase III Holoenzyme System. Potency, µM (titrated, usually from 57.1 µM). 0.25% of 71,000 active. AID 603, 2007. reconstituted DNA polymerase III holoenzyme replication, biochemical
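Reconstituted *E. coli* holoenzyme (0.35 nM Pol III, 1 nM beta, 154 nM SSB, 2 nM primase) was preincubated with compound for 15 min at RT. Synthesis on 1.4 nM ssM13Gori ran 35 min, then was stopped with PicoGreen/EDTA and read as dsDNA fluorescence.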
ALOX15 inhib: qHTS Assay for Inhibitors of 15-hLO (15-human lipoxygenase) | Polyunsaturated fatty acid lipoxygenase ALOX15 (Homo sapiens), P16050 | purified 15hLO-1, xylenol orange hydroperoxide absorbance | Potency, µM (titrated, usually from 57.1 µM), hits mostly inhibitors | 1.4% of 74,000 active | AID 887, 2007; also: nearly all actives have a fitted effect of over 55% in size
Target sequence (P16050 whole entry, looked up): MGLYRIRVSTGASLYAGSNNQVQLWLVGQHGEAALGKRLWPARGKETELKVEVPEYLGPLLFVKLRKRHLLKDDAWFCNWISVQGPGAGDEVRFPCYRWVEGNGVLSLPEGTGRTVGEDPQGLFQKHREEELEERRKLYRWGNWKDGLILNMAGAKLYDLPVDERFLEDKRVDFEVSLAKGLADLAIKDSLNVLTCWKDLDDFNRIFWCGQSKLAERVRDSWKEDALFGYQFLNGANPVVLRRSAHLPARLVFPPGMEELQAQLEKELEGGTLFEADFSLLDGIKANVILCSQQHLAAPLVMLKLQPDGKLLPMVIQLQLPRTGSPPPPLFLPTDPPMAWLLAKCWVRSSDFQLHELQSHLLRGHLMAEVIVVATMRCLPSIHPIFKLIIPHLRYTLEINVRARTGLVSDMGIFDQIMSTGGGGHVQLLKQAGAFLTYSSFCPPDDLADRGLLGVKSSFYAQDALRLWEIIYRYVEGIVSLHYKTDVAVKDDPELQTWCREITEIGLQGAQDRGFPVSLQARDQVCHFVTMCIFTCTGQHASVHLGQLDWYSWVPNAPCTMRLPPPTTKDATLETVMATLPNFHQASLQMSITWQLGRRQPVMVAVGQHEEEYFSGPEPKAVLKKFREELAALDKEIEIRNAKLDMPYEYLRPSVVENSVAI
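Quantitative HTS in 25 mM Hepes pH 7.5 containing 0.01% Triton X-100: human 15hLO-1 at 40 nM, arachidonic acid at 50 uM, 6 min turnover. Product quantified via ferrous oxidation/xylenol orange, 573:405 nm absorbance ratio.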
TsaE inh: qHTS Assay for Inhibitors of YjeE; tRNA threonylcarbamoyladenosine biosynthesis protein TsaE (Escherichia coli (strain …; purified YjeE enzyme, qHTS inhibition assay; Potency, µM; 0.05% of 71,000 active
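Purified YjeE (10 uM) with BODIPY Texas Red-labeled ADP probe (2 uM); compounds pin-transferred, 15 min at room temperature. Binding inhibition read as decreased fluorescence polarization; ADP titration as control.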
BRCT inh red: qHTS Assay for Inhibitors of BRCT-Phosphoprotein Interaction (Red Fluorophore); Potency, µM (top dose mostly 76.9 µM), usual class: inhibitors; 0.03% of 75,000 active; BRCT-phosphopeptide binding, red fluorescence polarization; Breast cancer type 1 susceptibility protein (Homo sapiens), P38398; AID 892, 2007
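Fluorescence polarization: 100 nM His-tagged BRCA1 BRCT with 100 nM TAMRA-labelled phospho-BACH1 decapeptide, phosphate buffer pH 7.3 with 150 mM NaCl, DTT, 0.01% Tween 20; 12 min RT. Binding inhibition seen as FP decrease.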
BRCT PPI green: qHTS Assay for Inhibitors of BRCT-Phosphoprotein Interaction (Green Fluorophore); BRCA1 BRCT-phosphopeptide binding, green fluorescence polarization; Potency, µM (titrated, usually from 76.9 µM), usual class: inhibitors; 0.05% of 75,000 active; Breast cancer type 1 susceptibility protein (Homo sapiens), P38398
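Compounds were incubated for 12 min at room temperature with a complex of 100 nM fluorescein-tagged pBACH1 decapeptide and 250 nM His-tagged BRCT protein. Buffer was phosphate pH 7.3 with EDTA, DTT and Tween 20. Disruption of binding lowers the polarization signal.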
Numbers stand for hits; – = inactive; ? = inconclusive; · = no result shown; ! = repeats disagree; [ ] = remark or other dose. This is a sample that favours compounds with a hit; in the whole collection about 3.3% have one here. Calls follow the shape of the dose curve; as a rule, active = well fitted curve in the direction sought with a large enough effect; inconclusive = small, poorly fitted or top-dose-only effect, or another doubt; inactive = no such curve, though single readings can be large; an effect the other way counts as inactive or inconclusive.

SMILES | Tau filament bind | DNA Pol III inh | ALOX15 inhib | TsaE inh | BRCT inh red | BRCT PPI green
Cc1ccc2oc3c(c(=O)c2c1)C(c1cccc(Cl)c1)N(CCCN1CCOCC1)C3=O (stereo unspecified) | 12.6µM | – | – | – | – | –
COc1ccc(CC(=O)c2ccc(O)cc2O)cc1 | · | · | – | · | – | –[3.08 µM]
CC(C)NCC(O)Cn1c2c(c3ccccc31)CCc1c-2cnn1-c1ccccc1 (stereo unspecified) | ? | – | 13µM | – | – | –
COc1ccccc1OC[C@H](O)CN1CCN(CC(=O)Nc2c(C)cccc2C)CC1 | – | – | – | – | – | –
CCOC(=O)c1c(NC(=O)OC)sc2c1CCC2 | – | – | – | – | – | –
Cc1cc(O)c(C(C)(C)C)cc1Sc1cc(C(C)(C)C)c(O)cc1C | 20µM | – | ? | – | – | –
CCCCC[C@@H](O)[C@@H]1C(=O)O[C@@H](C)[C@@H](O)\C=C/C=C\C=C/C=C\C=C(\C)[C@H](O)C[C@H](O)C[C@H](O)C[C@H](O)C[C@H](O)C[C@H](O)C[C@@H]1O | –[11.4 µM] | –[11.4 µM] | · | – | · | ·
CC1=NN(C(=O)c2ccncc2)C(=O)[C@@H]1N=Nc1ccc2ccccc2c1 | 1.6µM | –[11.4 µM] | –[11.4 µM] | – | –[15.4 µM] | –[15.4 µM]
CCC(=O)O[C@H](CC(=O)O)C[N+](C)(C)C | ? | – | – | – | – | –
CCOC(=O)C1=C(CN2CCC(C)CC2)NC(=O)NC1c1ccc(Cl)cc1 (stereo unspecified) | 15.8µM | – | – | – | – | –
Cn1c(C(=O)NCc2ccc3c(c2)OCO3)cc2sccc21 | – | – | – | – | – | –
CCCCn1c(=NC(=O)c2cccnc2)c(C(=O)OCC)cc2c(=O)n3ccccc3nc21 | – | – | – | – | – | –
CC1(C)CCC2=C(O1)c1ccccc1C(=O)C2=O | – | – | ? | – | – | –
O=C1c2ccc(O)c(O)c2C(=O)c2c(O)ccc(O)c21 | · | · | 0.25µM | · | 32µM | –[3.08 µM]
O=C(Cc1nc2ccccc2s1)c1ccc(O)cc1O | – | – | 15.8µM | – | – | –
CS(=O)(=O)N1CCC2(CC1)CN(C(=O)Nc1ccccc1)C2 | – | – | 0.501µM | – | – | –
CCOC(=O)c1sc2nc(N3CCOCC3)c3c(c2c1N)CCN(C)C3 | 7.9µM | – | – | – | – | –
O=C(Nc1nnc(-c2ccccc2)s1)c1ccc(Cl)c(S(=O)(=O)N2CCOCC2)c1 | –[11.4 µM] | –[11.4 µM] | –[11.4 µM] | – | – | –
Nc1cccc2c(N)cccc12 | 31.6µM | – | – | – | – | –
CCCSC1=N/C(=C\C=C\c2ccco2)C(=O)S1 | 2µM | 1.26µM | 2.51µM | – | – | –
Cc1cccc(-n2c(SCC(=O)Nc3nnc(C)s3)nnc2-c2ccoc2C)c1 | 15.8µM | – | – | – | – | –
Nc1c(S(=O)(=O)O)cc(S(=O)(=O)O)c2ccc(N=Nc3ccccc3)c(O)c12 | –[11.4 µM] | –[11.4 µM] | –[11.4 µM] | – | –[15.4 µM] | –[15.4 µM]
O=C(Nc1cc(C(=O)Nc2ccc(S(=O)(=O)O)cc2S(=O)(=O)O)cc(C(=O)Nc2ccc(S(=O)(=O)O)cc2S(=O)(=O)O)c1)Nc1cc(C(=O)Nc2ccc(S(=O)(=O)O)cc2S(=O)(=O)O)cc(C(=O)Nc2ccc(S(=O)(=O)O)cc2S(=O)(=O)O)c1 | ? | 3.98µM | – | – | – | –
Cc1ccc(S(=O)(=O)N[C@H]2COC(=O)[C@H](C)COC(=O)[C@H](C)NC(=O)C/C=C\[C@H]2C)cc1 | · | · | –[11.4 µM] | · | –[15.4 µM] | –[15.4 µM]
O=P(O)(O)O[C@@H]1O[C@H](CO)[C@@H](O)[C@H](O)[C@@H]1O | –[11.4 µM] | –[11.4 µM] | –[11.4 µM] | – | –[15.4 µM] | –[15.4 µM]
SMILES | Tau filament bind | DNA Pol III inh | ALOX15 inhib | TsaE inh | BRCT inh red | BRCT PPI green
COC(=O)Nc1sc2c(c1C(N)=O)CCCCCC2 | – | – | 13µM | – | – | –
Cc1cc(F)ccc1OC1C=CC(c2ccc3c(c2)OCO3)OC1CO (stereo unspecified) | · | · | –[11.4 µM] | · | –[15.4 µM] | –[15.4 µM]
CC(=O)NCCNc1ncncc1-c1ccccc1C(F)(F)F | – | – | – | – | – | –
CC(=O)O[C@H](CC(=O)O)C[N+](C)(C)C | 40µM | – | – | – | – | –
CCOC(=O)C1=C(CSc2nccn2C)NC(=O)NC1c1ccc2c(c1)OCO2 (stereo unspecified) | – | – | – | – | – | –
CC(C)(C)N1C(=O)Cc2c1nc(N)c1c(N)nc(N3CCCCC3CO)c(C#N)c21 (stereo unspecified) | 7.9µM | – | 20µM | – | – | –
Nc1ncnc2nc[nH]c12.Nc1ncnc2nc[nH]c12.[Cl][Pt]([Cl])([Cl])[Cl] | –[11.4 µM] | 2.51µM | · | – | · | ·
CCNc1ncc2nc(-c3ccc(Cl)cc3)c(=O)n(C)c2n1 | – | – | – | – | – | –
CCOc1ccccc1N1CCN(S(=O)(=O)c2cccc3nsnc23)CC1 | 20µM | – | – | – | – | –
Cc1cccc(NC(=O)CN2C(=O)COc3ccc(Cl)cc32)c1 | – | – | 5.01µM | – | – | –
COCc1cc(C)nc2sc(C(=O)N3CCN(c4ccccc4)CC3)c(N)c12 | – | – | 6.3µM | – | – | –
COC(=O)c1ccc(C2c3c(oc4ccccc4c3=O)C(=O)N2CCCN2CCOCC2)cc1 (stereo unspecified) | ? | – | – | – | – | –
Cc1nc(C)c(C(=O)Nc2nc3c(C)cccc3s2)o1 | 31.6µM | – | ? | – | – | –
CSCC[C@@H]1NC(=O)C/C=C\[C@@H](C)COC(=O)[C@@H](CCSC)NC(=O)C/C=C\[C@@H](C)COC1=O | · | · | –[11.4 µM] | · | –[15.4 µM] | –[15.4 µM]
COc1ccc(N2CCN(Cc3nc4c(c(=O)n(C)c(=O)n4C)n3CCc3ccccc3)CC2)cc1 | 12.6µM | – | ? | – | – | –
CCCCCCN(C(=O)CCCCCN1C(=O)NC(c2ccccc2-c2ccccc2)C(C(=O)OCc2ccccc2)=C1C)C(C(=O)NCCCC)c1ccc(OCC(=O)OC)c(C(=O)OC)c1 (stereo unspecified) | – | – | – | – | – | –
COc1cccc(NC(=O)CN2C(=O)COc3ccc(Cl)cc32)c1 | – | – | ? | – | – | –
c1ccc(-c2onc3cc4c(cc23)OCCO4)cc1 | – | – | 12.6µM | – | – | –
CCOc1ccccc1OCc1nn2c(COc3ccccc3)nnc2s1 | – | – | 3.2µM | – | – | –
Cc1ccccc1-c1cc(NCc2ccccc2)ncn1 | – | – | – | – | – | –
Cc1ccc(NC(=O)CSCC(N)=O)cc1C | 3.16µM | – | 6.31µM | – | – | –
CC(C)c1cc(C(=O)Nc2ccc3c(c2)OCO3)no1 | 12.6µM | – | – | – | – | –
Cn1c(=O)c(-c2cccs2)nc2cnc(N3CCOCC3)nc21 | – | – | – | – | – | –
COc1ccc(Cn2nnnc2CN(Cc2cc3cc(C)ccc3[nH]c2=O)C2CCCC2)cc1 | – | – | – | – | – | –
O=C(O)[C@H]([C@H]1NCCS1)N1C(=O)c2ccccc2C1=O | –[11.4 µM] | –[11.4 µM] | –[11.4 µM] | – | –[15.4 µM] | –[15.4 µM]
CC(=O)c1ccc(NC(=O)c2ccc(S(=O)(=O)N3CCCC3)cc2)cc1 | – | – | – | – | – | –
Cc1ccc(S(=O)(=O)OCC2CN3C(CCC(C)C3c3ccc(Br)cc3)C(=O)O2)cc1 (stereo unspecified) | · | · | –[11.4 µM] | · | –[15.4 µM] | –[15.4 µM]
CCOC(=O)c1cccc(NC(=O)CSc2nnc(CNc3ccc(C)cc3)n2CC)c1 | – | – | 13µM | – | – | –

Assay outcomes from PubChem.
